Mdm2 MdmX PPI – inhibitors of human Mdm2/MdmX interaction; O15151+Q00987; SaOS-2 split-luciferase Mdm2/MdmX complementation, luminescence; inhibition, % at 8 µM; 330,000 compounds, 3% hits; AID 485346;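 active means inhibition of at least 50% at 8 µM in the primary screen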
Target sequence (O15151 whole entry, looked up): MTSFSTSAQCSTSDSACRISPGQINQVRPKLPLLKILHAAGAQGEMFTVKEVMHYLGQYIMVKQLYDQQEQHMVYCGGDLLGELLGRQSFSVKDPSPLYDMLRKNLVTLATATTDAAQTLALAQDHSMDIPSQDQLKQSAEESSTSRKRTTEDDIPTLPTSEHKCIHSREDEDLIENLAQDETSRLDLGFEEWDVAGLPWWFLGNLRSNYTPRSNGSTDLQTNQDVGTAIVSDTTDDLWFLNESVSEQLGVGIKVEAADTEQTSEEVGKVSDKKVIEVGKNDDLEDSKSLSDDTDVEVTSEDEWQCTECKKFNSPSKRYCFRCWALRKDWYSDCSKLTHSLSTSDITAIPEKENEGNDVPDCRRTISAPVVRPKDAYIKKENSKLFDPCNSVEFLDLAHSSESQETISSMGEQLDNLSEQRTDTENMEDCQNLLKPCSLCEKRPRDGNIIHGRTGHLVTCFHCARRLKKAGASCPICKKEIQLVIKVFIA
Target sequence (Q00987 whole entry, looked up): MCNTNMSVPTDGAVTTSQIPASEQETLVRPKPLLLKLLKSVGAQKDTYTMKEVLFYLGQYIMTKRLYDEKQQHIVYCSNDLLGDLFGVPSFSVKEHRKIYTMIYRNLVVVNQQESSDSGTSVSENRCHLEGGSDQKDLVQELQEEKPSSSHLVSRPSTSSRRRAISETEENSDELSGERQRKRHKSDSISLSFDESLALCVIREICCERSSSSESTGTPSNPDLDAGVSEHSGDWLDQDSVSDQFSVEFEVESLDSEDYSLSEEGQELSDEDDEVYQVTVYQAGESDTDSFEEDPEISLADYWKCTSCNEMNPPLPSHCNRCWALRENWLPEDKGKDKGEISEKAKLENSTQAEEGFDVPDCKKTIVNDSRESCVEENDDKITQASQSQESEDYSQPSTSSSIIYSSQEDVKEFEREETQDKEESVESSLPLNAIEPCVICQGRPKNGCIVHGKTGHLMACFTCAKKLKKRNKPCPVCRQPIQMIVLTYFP
NR3A LBD binder – modulators (binders) of human NR3A ligand-binding domain; Tm shift relative to glycine control, % at 25 µM; AID 1259313; 340,000 compounds, 2.5% hits; NR3A LBD differential scanning fluorimetry, Tm shift; 0% = protein alone, 100% = glycine-bound protein;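 active means melting temperature shift of at least 10% of the positive control shift, at one fixed dose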
SKKanGAS inh – SKKanGAS growth inhibition. S. pyogenes SKKanGAS, kanamycin growth, BacTiter-Glo, 6 h. inhibition, % at 7.5 µM. 300,000 compounds, 1.3% hits;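 active means mean replicate score, as percent of positive control median, at least 50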;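 further: strain carries kanamycin resistance gene driven by streptokinase promoter and grows in 40 µg/ml kanamycin; loss of luminescence reflects streptokinase promoter inhibition or plain growth inhibition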
MPTP block – blocks calcium-induced mitochondrial swelling. isolated mouse mitochondria, Ca2+ swelling absorbance, 30 min. inhibition, % at 10 µM. 360,000 compounds, 1.4% hits. AID 602449;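 active means inhibition of 50% or more, scaled per plate between neutral and stimulator controls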
CSC inhib – cancer stem cell inhibition | 300,000 compounds, 1.1% hits | cancer stem cell-like cells viability, luminescence | AID 2717 | inhibition, % at 7.5 µM; in the data active means inhibition above about 75%; tested in HMLE shEcad cells
Beta cell apopt – blocks beta cell apoptosis | protection from apoptosis, % (no concentration beside the values) | 300,000 compounds, 0.8% hits | INS-1E cytokine-induced death, ATP luminescence, 48 h; percent of positive-control rescue, neutral wells zero;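 active means Every replicate reaches about 75%, or at least half do and their mean reaches it too, limit read from the data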;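 further: higher means more ATP so stronger rescue from cytokine killing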
A number is an active result; - = inactive; ? = inconclusive; . = no result given. The list is not random: actives were taken first. Their share in the collection is about 6.9%.

SMILES | Mdm2 MdmX PPI | NR3A LBD binder | SKKanGAS inh | MPTP block | CSC inhib | Beta cell apopt
CN(CCOc1ccccc1)C(=O)c1cc(S(=O)(=O)N2CCOCC2)c(Cl)cc1Cl | . | . | . | - | . | .
O=C(CCl)c1ccc(Cc2ncc(C(F)(F)F)cc2Cl)s1 | - | - | 55 | - | - | -
CCOC(=O)C1=C(COC(=O)COc2ccccc2C#N)NC(=O)NC1C (stereo not drawn) | - | - | - | - | . | -
S=C(NNc1cccc(Cl)c1)NC1CCCCC1 | - | - | - | - | - | -
COc1ccc(OC)c(/C=C/C(=O)N2CCCc3ccccc32)c1 | - | - | - | - | - | -
COC(=O)c1cc(NC(=O)COC(=O)CCc2c[nH]c3ccccc23)cc(C(=O)OC)c1 | - | 10.7 | . | - | . | .
c1ccc(-c2noc(-c3ccccc3-c3ccccc3)n2)cc1 | - | 13 | 75 | - | - | -
Cc1cc(C)nc(N/N=C/c2ccccc2OCc2ccccc2)n1 | - | 12.2 | - | - | - | -
CC(C)CCNC(=O)CN(C(=O)CCC(=O)Nc1nccs1)c1ccc2c(c1)OCCO2 | - | - | - | - | - | -
CCCN(CCC)Cc1c(C(=O)N/N=C/c2c[nH]c3ccccc23)nnn1-c1nonc1N | - | 22 | - | - | . | -
CN(C1=C(NC(=O)c2ccc(Cl)cc2)C(=O)c2ccccc2C1=O)c1ccccc1 | - | - | - | - | - | 93
COC(=O)c1c(NC(NC(=O)C(C)C)C(Cl)(Cl)Cl)sc2c1CCCC2 (stereo not drawn) | - | - | 58 | - | . | -
O=c1c2sccc2nc(SCc2cc(=O)n3ccccc3n2)n1Cc1ccccn1 | - | . | - | . | - | -
COc1ccc(N2CCN(C(c3ccccc3OC)c3nnnn3C3CCCC3)CC2)cc1 (stereo not drawn) | . | - | - | - | . | .
COCCOc1cc(N2C(=O)CSCC2=O)c(Cl)cc1Cl | - | 12 | - | - | - | -
CN(c1cc(Cl)c2c(c1)OCO2)c1cc2c(c3c1ccn3C)C1CCC2C1 (stereo not drawn) | . | . | . | - | . | .
Oc1ccc(C2=NN(c3ccccc3)C(c3ccc(F)cc3)C2)cc1 (stereo not drawn) | - | 21 | 81 | - | ? | -
O=C1CN(C(=O)COC(=O)c2cc(S(=O)(=O)N3CCOCC3)ccc2Cl)c2ccccc2N1 | - | - | - | - | - | -
COc1ccc(C2CC(O)(c3ccccc3)Oc3cc(OC)cc(OC)c32)cc1 (stereo not drawn) | - | - | - | - | . | .
CN(C)/C=C1/OC(=O)C(C#N)=C1c1ccc(Cl)cc1 | - | - | - | - | - | -
Nc1ccccc1Nc1cc(-c2ccccc2)nn1-c1cccc(Cl)c1 | - | 11 | - | - | - | -
COc1ccc(NC(=O)c2ccco2)cc1S(=O)(=O)N1CCCCC1 | - | - | - | - | - | -
COc1cccc(OC)c1C(=O)NC(=S)NNC(=O)[C@H]1C[C@@H]1c1ccccc1 | - | - | 79.0 | - | . | .
Cc1ncc(CO)c(/C=N/NC(=O)c2cc(Br)ccc2O)c1O | - | - | 92 | - | - | -
COc1cc(C(=O)Nc2sc(C)c(C)c2C(=O)O)cc(OC)c1OC | - | 15.5 | - | - | - | -
SMILES | Mdm2 MdmX PPI | NR3A LBD binder | SKKanGAS inh | MPTP block | CSC inhib | Beta cell apopt
Cc1ccc(NC(=O)CN2C(=O)NC(Cc3c[nH]c4ccccc34)C2=O)cc1S(=O)(=O)N1CCCCC1 (stereo not drawn) | - | 12.1 | - | - | - | -
O=C(Nc1csnn1)c1csnn1 | - | 15 | - | - | - | -
O=C(COC(=O)CCCSc1nc2ccccc2[nH]1)Nc1ccc(Cl)cc1 | - | 16.2 | - | - | - | -
CCCN(CC(=O)Nc1ccccc1Br)CC(=O)Nc1ccc(F)c(F)c1F | - | - | - | - | - | -
CC(=O)c1cccc(NC(=O)C(C)N2CCc3ccccc3C2)c1 (stereo not drawn) | - | - | - | - | - | -
c1ccc(-c2nc3ccccn3c2NC2CCCC2)nc1 | - | - | 75 | - | - | .
CC1=CC(C)(C)N2C(=O)C3(C(C#N)=C(N)Oc4cc(C)oc(=O)c43)c3cc(C)cc1c32 (stereo not drawn) | - | - | - | - | - | -
CCOc1cc(/C=N\Nc2ncc(F)c(N3CCOCC3)n2)ccc1Oc1nc(Cl)ncc1F | - | - | - | - | - | -
NC(c1csc(NC(=O)Nc2cccc(Cl)c2)n1)C1CCCCC1 (stereo not drawn) | . | . | . | - | . | .
Cc1ccccc1OC1C(=O)N(Cc2ccc3c(c2)OCO3)C1c1sccc1C (stereo not drawn) | - | - | - | - | - | 79

Screening data: PubChem, several laboratories
